What all share (test): DAPPL (digital affinity profiling via proximity ligation, sequencing); 10 mM Tris-HCl pH 7.5, 50 mM NaCl, 1 mM DTT, 4% glycerol, room temperature, 30 min; GST-TFs on glutathione beads, 16-mer random dsDNA library, 0.1% formaldehyde crosslink after washing; high values mean tight binding
The target in assay [1] is T1, FLI1 (Homo sapiens, UniProt Q01543 1-452).
T1 sequence: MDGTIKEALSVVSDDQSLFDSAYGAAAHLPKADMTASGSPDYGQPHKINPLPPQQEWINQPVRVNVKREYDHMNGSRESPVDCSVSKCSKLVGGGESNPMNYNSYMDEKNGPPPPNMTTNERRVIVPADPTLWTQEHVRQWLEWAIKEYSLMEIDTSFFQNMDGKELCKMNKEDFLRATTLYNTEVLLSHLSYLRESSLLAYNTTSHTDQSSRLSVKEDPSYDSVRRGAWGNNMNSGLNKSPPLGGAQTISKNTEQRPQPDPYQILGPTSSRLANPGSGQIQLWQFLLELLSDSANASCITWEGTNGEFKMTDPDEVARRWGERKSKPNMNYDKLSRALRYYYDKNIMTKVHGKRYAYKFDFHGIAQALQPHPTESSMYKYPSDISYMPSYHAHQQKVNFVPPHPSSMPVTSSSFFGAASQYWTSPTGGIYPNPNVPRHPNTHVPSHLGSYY
The following applies: protein: recombinant; tags: N-terminal GST; dsDNA, one strand shown. Summed up: (§1)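 In yeast, human transcription factors were expressed with a GST fusion, then pulled down on glutathione beads and given DNA barcodes. Pooled with a tag-only sample, they were exposed to 200 nmole of a 16-mer random double-stranded DNA library (Tris/NaCl/DTT/glycerol buffer, room temperature, 30 min), washed, crosslinked with 0.1% formaldehyde, proximity-ligated using BsaI/T4 ligase for 1 h at 37 °C, PCR-amplified and read on an Illumina NextSeq500. Each hexamer's frequency of reads for a factor, divided by the matching frequency for the tag-only sample, gives the binding signal.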

Assay [2] deals with T2, ELK1 (Homo sapiens, UniProt P19419 1-428).
T2 sequence: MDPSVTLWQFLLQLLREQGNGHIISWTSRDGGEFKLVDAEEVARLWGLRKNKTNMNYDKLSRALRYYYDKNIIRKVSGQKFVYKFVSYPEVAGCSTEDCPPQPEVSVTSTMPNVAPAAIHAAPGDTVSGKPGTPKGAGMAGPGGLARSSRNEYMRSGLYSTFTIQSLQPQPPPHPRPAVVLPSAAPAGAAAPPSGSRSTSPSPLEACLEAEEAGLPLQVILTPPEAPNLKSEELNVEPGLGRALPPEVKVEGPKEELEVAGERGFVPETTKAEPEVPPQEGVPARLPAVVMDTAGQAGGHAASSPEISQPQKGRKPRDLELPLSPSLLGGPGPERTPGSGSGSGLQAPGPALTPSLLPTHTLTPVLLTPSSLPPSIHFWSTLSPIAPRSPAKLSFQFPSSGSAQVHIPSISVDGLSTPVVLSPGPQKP
The following applies: protein: recombinant; tags: N-terminal GST; dsDNA, one strand shown. The method, boiled down: as §1

In assay [3] the target is T3, GABPA (Homo sapiens, UniProt Q06546 1-454).
T3 sequence: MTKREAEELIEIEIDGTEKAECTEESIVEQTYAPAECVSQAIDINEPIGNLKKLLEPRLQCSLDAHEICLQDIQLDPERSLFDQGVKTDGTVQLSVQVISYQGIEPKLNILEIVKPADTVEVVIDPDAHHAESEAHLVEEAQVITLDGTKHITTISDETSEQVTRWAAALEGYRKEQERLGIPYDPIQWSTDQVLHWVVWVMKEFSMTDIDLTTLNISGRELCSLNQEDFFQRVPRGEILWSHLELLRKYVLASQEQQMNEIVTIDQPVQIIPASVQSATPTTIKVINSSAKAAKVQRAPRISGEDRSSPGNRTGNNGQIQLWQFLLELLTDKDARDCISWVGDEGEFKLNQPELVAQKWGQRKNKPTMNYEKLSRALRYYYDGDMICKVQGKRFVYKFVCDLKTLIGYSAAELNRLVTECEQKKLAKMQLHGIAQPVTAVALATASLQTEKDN
The following applies: protein: recombinant; tags: N-terminal GST; dsDNA, one strand shown. Summed up:
as §1

For assay [4], the target named is T4, ERG (Homo sapiens, UniProt P11308 1-479).
T4 sequence: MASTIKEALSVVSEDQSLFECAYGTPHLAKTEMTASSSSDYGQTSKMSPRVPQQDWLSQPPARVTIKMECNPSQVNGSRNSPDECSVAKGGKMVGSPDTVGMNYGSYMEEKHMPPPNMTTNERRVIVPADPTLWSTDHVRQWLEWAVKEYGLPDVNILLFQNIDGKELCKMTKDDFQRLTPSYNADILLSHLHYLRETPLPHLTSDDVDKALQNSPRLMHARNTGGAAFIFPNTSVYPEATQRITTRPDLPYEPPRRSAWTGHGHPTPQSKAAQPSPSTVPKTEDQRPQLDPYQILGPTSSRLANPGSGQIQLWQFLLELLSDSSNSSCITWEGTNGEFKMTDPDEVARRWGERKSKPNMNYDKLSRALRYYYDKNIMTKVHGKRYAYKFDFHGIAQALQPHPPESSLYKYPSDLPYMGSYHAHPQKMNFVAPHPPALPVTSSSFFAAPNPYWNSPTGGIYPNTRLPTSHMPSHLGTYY
Particulars: protein: recombinant; tags: N-terminal GST; dsDNA, one strand shown. The method, boiled down:
as §1

Assay [5] addresses ELF1 (Homo sapiens, UniProt P32519 1-619). The following applies: protein: recombinant; tags: N-terminal GST; dsDNA, one strand shown. Summed up:
as §1

Assay [6] concerns the target T5, EHF (Homo sapiens, UniProt Q9NZC4 1-300).
T5 sequence: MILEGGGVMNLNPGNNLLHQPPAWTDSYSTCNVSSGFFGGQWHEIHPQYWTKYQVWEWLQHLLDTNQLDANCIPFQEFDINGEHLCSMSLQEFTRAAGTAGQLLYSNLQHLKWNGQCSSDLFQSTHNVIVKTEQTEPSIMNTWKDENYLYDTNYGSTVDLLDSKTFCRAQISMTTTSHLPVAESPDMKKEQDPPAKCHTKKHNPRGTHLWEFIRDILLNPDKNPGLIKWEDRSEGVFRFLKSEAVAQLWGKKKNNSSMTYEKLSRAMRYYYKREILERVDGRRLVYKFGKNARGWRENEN
The following applies: protein: recombinant; tags: N-terminal GST; dsDNA, one strand shown. The method, boiled down: as §1

The target in assay [7] is SPI1 (Homo sapiens, UniProt P17947 1-270). The following applies: protein: recombinant; tags: N-terminal GST; dsDNA, one strand shown. The method, boiled down:
as §1

Assay [8] has as its target SPIB (Homo sapiens, UniProt Q01892 1-262). Particulars: protein: recombinant; tags: N-terminal GST; dsDNA, one strand shown. The method, boiled down:
as §1

In assay [9] the target is T6, ELK3 (Homo sapiens, UniProt P41970 1-407).
T6 sequence: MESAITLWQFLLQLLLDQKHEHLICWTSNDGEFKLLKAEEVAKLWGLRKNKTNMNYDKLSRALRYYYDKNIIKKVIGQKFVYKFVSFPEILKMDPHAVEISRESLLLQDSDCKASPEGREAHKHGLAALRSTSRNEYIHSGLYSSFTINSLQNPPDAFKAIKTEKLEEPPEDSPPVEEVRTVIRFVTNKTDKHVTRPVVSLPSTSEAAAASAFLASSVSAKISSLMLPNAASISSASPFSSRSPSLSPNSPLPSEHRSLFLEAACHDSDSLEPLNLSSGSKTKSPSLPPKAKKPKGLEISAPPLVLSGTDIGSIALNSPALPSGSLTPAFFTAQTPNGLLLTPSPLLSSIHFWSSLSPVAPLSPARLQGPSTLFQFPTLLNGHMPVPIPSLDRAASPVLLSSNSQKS
Particulars: protein: recombinant; tags: N-terminal GST; dsDNA, one strand shown. The method, boiled down:
as §1

For assay [10], the target named is T7, FEV (Homo sapiens, UniProt Q99581 1-238).
T7 sequence: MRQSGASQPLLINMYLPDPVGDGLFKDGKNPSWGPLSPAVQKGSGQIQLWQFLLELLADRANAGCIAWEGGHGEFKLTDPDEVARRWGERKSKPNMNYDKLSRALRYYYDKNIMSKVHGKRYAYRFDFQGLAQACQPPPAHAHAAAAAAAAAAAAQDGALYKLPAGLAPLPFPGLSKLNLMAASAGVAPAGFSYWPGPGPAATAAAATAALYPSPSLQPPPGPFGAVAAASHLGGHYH
The following applies: protein: recombinant; tags: N-terminal GST; dsDNA, one strand shown. The method, boiled down:
as §1

Assay [11] has as its target ETV5 (Homo sapiens, UniProt P41161 1-510). Particulars: protein: recombinant; tags: N-terminal GST; dsDNA, one strand shown. The method, boiled down:
as §1

The target in assay [12] is HSF1 (Homo sapiens, UniProt Q00613 1-529). The following applies: protein: recombinant; tags: N-terminal GST; chain copies: 3; dsDNA, one strand shown. The method, boiled down:
as §1

Assay [13] concerns the target T8, SPIC (Homo sapiens, UniProt Q8N5J4 1-248).
T8 sequence: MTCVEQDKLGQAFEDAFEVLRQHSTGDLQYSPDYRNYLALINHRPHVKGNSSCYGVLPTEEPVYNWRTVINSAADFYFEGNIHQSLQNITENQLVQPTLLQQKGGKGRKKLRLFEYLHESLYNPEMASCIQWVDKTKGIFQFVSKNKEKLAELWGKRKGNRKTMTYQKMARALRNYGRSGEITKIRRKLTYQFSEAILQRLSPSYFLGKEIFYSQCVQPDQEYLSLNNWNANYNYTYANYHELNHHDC
Particulars: protein: recombinant; tags: N-terminal GST; dsDNA, one strand shown. Summed up:
as §1

Assay [14] deals with ELF4 (Homo sapiens, UniProt Q99607 1-663). Particulars: protein: recombinant; tags: N-terminal GST; dsDNA, one strand shown. The method, boiled down: as §1
The target of assay [15] is T9, ELK4 (Homo sapiens, UniProt P28324-2 1-405).
T9 sequence: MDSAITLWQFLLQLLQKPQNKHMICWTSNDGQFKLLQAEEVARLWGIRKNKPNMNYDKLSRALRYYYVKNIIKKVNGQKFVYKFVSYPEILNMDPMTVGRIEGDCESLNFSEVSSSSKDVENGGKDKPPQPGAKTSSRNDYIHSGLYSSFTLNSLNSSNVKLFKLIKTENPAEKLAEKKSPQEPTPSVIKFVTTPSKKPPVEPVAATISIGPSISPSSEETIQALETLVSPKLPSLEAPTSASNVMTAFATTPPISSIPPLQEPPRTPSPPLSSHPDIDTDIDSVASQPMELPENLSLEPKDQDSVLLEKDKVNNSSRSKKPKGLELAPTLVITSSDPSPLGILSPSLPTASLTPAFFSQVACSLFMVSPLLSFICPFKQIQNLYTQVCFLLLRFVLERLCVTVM
The following applies: protein: recombinant; tags: N-terminal GST; dsDNA, one strand shown. Summed up: as §1

The target of assay [16] is T10, ETV2 (Homo sapiens, UniProt O00321 1-342).
T10 sequence: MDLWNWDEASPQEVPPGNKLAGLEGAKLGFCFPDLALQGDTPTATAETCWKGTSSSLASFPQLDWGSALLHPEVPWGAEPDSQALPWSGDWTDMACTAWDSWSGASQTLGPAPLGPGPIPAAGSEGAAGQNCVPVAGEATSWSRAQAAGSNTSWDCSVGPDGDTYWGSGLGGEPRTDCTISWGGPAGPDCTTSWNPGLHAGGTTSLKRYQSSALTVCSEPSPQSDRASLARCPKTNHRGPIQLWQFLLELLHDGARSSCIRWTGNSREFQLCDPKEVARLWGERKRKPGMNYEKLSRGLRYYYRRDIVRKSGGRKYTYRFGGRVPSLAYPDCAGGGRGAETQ
The following applies: protein: recombinant; tags: N-terminal GST; dsDNA, one strand shown. Summed up:
as §1

Assay [17] deals with T11, ELF3 (Homo sapiens, UniProt P78545 1-371).
T11 sequence: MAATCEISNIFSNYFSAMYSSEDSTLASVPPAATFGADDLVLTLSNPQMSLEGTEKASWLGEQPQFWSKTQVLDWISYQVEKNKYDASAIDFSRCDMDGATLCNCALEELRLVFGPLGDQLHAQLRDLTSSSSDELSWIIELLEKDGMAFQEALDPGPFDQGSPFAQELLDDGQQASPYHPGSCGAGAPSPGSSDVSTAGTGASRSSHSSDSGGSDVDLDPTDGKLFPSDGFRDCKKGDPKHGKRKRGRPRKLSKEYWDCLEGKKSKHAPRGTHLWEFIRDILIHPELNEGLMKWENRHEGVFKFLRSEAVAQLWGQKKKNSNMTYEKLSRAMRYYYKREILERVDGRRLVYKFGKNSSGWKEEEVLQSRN
The following applies: protein: recombinant; tags: N-terminal GST; dsDNA, one strand shown. Summed up: as §1

The target of assay [18] is CRX (Homo sapiens, UniProt O43186 1-299). The following applies: protein: recombinant; tags: N-terminal GST; dsDNA, one strand shown. The method, boiled down: as §1
For assay [19], the target named is ETV1 (Homo sapiens, UniProt P50549 1-477). The following applies: protein: recombinant; tags: N-terminal GST; dsDNA, one strand shown. Summed up:
as §1

ETV1, sequence (P50549 whole entry): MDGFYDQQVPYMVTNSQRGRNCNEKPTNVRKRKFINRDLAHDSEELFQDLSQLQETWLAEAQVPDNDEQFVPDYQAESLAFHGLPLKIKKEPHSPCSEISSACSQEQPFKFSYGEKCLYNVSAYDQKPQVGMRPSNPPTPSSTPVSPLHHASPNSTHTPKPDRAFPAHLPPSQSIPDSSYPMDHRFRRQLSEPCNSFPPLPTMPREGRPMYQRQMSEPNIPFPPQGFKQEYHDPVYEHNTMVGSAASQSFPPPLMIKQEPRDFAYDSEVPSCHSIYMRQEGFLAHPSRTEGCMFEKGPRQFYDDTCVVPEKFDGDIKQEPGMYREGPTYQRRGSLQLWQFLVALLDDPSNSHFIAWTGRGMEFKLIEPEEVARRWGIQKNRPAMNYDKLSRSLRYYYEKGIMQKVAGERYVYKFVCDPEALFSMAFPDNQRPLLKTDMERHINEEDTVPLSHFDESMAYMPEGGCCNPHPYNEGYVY
ETV5, sequence (P41161 whole entry): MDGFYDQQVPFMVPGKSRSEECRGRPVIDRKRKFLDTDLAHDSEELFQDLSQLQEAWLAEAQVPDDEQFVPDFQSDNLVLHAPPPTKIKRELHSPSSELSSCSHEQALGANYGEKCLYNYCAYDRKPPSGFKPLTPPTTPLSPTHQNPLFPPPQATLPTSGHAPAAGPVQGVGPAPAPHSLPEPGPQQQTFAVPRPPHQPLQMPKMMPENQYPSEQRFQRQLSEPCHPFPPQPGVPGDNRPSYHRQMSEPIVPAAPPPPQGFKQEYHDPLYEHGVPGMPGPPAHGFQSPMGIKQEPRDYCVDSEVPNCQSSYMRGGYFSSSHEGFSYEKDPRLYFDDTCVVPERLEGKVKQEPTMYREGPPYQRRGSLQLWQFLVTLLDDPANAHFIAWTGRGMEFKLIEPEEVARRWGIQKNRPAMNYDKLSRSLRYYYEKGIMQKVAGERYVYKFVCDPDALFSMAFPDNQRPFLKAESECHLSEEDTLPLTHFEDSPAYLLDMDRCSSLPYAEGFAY
HSF1, sequence (Q00613 whole entry): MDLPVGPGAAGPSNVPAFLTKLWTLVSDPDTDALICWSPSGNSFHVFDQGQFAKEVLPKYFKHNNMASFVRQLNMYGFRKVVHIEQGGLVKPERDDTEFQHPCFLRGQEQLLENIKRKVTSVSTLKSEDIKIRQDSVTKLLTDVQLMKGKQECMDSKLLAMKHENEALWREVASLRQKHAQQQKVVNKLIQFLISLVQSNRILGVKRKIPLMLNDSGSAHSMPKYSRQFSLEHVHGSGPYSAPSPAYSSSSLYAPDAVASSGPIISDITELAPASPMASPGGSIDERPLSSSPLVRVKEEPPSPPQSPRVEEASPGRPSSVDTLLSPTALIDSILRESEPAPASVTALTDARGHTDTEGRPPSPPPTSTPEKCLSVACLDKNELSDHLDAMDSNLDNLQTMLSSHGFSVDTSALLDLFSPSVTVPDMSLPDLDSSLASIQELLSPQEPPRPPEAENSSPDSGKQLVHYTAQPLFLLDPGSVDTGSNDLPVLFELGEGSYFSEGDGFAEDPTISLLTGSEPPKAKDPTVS
SPIB, sequence (Q01892 whole entry): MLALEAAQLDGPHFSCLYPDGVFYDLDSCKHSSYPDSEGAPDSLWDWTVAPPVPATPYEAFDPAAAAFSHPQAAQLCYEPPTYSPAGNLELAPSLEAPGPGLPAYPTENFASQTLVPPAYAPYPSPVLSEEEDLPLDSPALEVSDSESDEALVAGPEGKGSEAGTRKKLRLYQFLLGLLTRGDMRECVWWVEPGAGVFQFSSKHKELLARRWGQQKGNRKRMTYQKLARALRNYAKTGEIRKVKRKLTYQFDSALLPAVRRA
ELF1, sequence (P32519 whole entry): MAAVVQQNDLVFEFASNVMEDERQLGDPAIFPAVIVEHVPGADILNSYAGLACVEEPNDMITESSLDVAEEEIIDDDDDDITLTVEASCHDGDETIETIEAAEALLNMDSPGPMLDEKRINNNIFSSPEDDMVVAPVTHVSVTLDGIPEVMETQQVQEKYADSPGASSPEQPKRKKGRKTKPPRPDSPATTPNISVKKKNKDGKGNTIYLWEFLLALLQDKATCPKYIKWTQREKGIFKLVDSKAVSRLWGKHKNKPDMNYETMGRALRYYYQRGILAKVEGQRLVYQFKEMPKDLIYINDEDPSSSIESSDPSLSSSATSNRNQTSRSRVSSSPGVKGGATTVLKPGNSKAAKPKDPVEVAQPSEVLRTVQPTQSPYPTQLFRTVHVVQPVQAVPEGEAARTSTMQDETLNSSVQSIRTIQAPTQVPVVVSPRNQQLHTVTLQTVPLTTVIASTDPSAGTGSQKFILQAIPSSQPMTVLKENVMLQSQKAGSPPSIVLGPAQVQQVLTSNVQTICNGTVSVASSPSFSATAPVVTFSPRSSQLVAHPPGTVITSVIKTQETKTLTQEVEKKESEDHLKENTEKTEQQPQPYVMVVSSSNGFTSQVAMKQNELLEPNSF
ELF4, sequence (Q99607 whole entry): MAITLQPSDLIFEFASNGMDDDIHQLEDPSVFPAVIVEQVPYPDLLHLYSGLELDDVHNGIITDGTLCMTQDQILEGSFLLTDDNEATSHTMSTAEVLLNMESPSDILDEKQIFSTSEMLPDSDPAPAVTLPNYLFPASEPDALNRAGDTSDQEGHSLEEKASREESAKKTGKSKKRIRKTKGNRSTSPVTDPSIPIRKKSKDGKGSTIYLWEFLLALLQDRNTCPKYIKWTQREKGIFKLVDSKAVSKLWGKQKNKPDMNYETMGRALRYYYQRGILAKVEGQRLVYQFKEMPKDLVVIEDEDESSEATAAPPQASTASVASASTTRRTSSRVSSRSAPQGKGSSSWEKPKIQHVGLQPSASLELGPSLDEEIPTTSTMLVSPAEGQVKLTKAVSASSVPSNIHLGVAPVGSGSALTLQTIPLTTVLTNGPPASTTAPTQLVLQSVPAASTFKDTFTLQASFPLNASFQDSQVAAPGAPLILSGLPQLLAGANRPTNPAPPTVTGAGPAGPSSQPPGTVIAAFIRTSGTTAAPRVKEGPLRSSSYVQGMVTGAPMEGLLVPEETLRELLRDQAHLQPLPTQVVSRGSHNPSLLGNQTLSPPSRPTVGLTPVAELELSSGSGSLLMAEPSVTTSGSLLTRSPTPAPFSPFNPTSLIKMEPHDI
CRX, sequence (O43186 whole entry): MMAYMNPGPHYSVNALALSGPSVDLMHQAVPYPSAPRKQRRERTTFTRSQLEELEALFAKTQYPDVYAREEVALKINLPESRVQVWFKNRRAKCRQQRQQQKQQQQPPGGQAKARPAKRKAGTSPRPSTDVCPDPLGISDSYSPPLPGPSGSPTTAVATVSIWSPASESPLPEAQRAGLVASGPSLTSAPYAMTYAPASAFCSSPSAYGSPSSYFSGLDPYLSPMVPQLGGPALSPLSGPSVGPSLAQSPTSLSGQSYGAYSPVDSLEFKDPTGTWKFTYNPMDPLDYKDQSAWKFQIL

Consider TCCTTA, for which the binding signal in assay [1] was 1.6 fold enrichment (6-mer frequency, TF over GST control); in assay [2] it was 1.38 fold enrichment (6-mer frequency, TF over GST control); in assay [3], 1.57 fold enrichment (6-mer frequency, TF over GST control); in assay [4], 1.55 fold enrichment (6-mer frequency, TF over GST control); in assay [5] it was 1.66 fold enrichment (6-mer frequency, TF over GST control); in [6] it was 1.71 fold enrichment (6-mer frequency, TF over GST control). In addition, the binding signal in assay [7] was 1.78 fold enrichment (6-mer frequency, TF over GST control); in [8], 1.7 fold enrichment (6-mer frequency, TF over GST control); in [9], 1.4 fold enrichment (6-mer frequency, TF over GST control); in assay [10] it was 1.48 fold enrichment (6-mer frequency, TF over GST control); in assay [11], 1.52 fold enrichment (6-mer frequency, TF over GST control); in assay [12] it was 1.54 fold enrichment (6-mer frequency, TF over GST control). The binding signal in assay [13] was 1.66 fold enrichment (6-mer frequency, TF over GST control); in assay [14], 1.56 fold enrichment (6-mer frequency, TF over GST control); in [15], 1.41 fold enrichment (6-mer frequency, TF over GST control); in assay [16], 1.59 fold enrichment (6-mer frequency, TF over GST control); in assay [17], 1.43 fold enrichment (6-mer frequency, TF over GST control); in [18], 1.83 fold enrichment (6-mer frequency, TF over GST control). In addition, the binding signal in assay [19] was 1.56 fold enrichment (6-mer frequency, TF over GST control).

The values are drawn from PMC7862700, “An all-to-all approach to the identification of sequence-specific readers for epigenetic DNA modifications on cytosine”.
